We go through 39 compounds from the supplement of paper PMC12669032.

Values joined by “and” are separate entries in the source; they are usually repeats but may differ in a detail not shown here. Identical values can stand only once. A number with no mark means an inactive call.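 The calls were made as follows: active = AUC reduced over 20% with Padj below 0.05 in at least 2 of 3 replicates; inactive = otherwise.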

The experiment has as its system Akkermansia muciniphila. Put plainly: growth AUC relative to DMSO control (median of replicates) (fraction); higher = more growth (less inhibition), active = hit call of the paper. As to conditions: 20 µM; 24 h. The method in brief:
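In round-bottom 96-well plates sealed with pierced gas-permeable seals, gut bacterial monocultures in mGAM were grown anaerobically at 37 °C from OD600 0.05 with 20 µM compound (1% DMSO). OD600 readings were taken hourly for 24 h, and the minimum OD was set to 0. Area under the growth curve was then normalised to the plate median of solvent-only wells, or to row and column medians on the industrial chemical plate. The value given is the median of three biological replicates grown on separate days.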
On to `Nc1cc(Cl)cc(C(=O)O)c1Cl`, for which the “growth AUC” value is 1.03. The figure for `CCOP(=S)(OCC)Oc1cnccn1` is 0.892; for `O=C(O)C(F)(F)C(F)(F)C(F)(F)C(F)(F)C(F)(F)C(F)(F)C(F)(F)C(F)(F)F` it is 1.01. The figure for `CCOP(=S)(OCC)SCSCC` is 1.1; for `CCOCn1c(-c2ccc(Cl)cc2)c(C#N)c(Br)c1C(F)(F)F` it is 1.07.

Take `CCS(=O)(=O)c1cccnc1S(=O)(=O)NC(=O)Nc1nc(OC)cc(OC)n1`: the “growth AUC” value is 0.976. Consider `CCNc1nc(NC(C)C)nc(SC)n1`, for which the “growth AUC” value is 0.916. In the case of `CN1COCN(Cc2cnc(Cl)s2)/C1=N/[N+](=O)[O-]` it was 0.919. In the case of `COP(=S)(NC(C)C)Oc1ccccc1C(=O)OC(C)C` (centres undefined) it was 1.07; in that of `COC(=O)C(C)(Cl)Cl`, 0.86. In the case of `CCCCOCN(C(=O)CCl)c1c(CC)cccc1CC` it was 1.07; in that of `CC1(C)C(C=C(Cl)Cl)C1C(=O)OC(C#N)c1ccc(F)c(Oc2ccccc2)c1` (mixture of isomers), 1.08; in that of `CCOC(=O)CC(SP(=O)(OC)OC)C(=O)OCC` (centres undefined), 1.24. Take `CCNc1nc(Cl)nc(NC(C)C)n1`: the “growth AUC” value was 1.05. The figure for `Cc1cccc(C)c1N` is 0.917; for `CN(C)C(=O)Nc1ccc(Cl)cc1` it is 0.948. The figure for `CCCCNC(=O)n1c(NC(=O)OC)nc2ccccc21` is 1.04. The figure for `N#Cc1cc(I)c(O)c(I)c1` is 0.914. For the compound `CCOP(=S)(OCC)Oc1cc(Cl)c(Br)cc1Cl`, the “growth AUC” value is 0.917.

Consider `Cc1cnc(C2=NC(C)(C(C)C)C(=O)N2)c(C(=O)O)c1` (centres undefined), for which the “growth AUC” value was 1.05. Regarding `CC1(C)CCC(Cc2ccc(Cl)cc2)C1(O)Cn1cncn1` (centres undefined), the “growth AUC” value is 1.01. The figure for `CCCN(CCC)c1c([N+](=O)[O-])cc(S(C)(=O)=O)cc1[N+](=O)[O-]` is 0.897; for `Cc1occc1C(=O)Nc1ccccc1` it is 0.899. In the case of `CCCOCC(=Nc1ccc(Cl)cc1C(F)(F)F)n1ccnc1` it was 1.03; in that of `Nc1cc(Cl)cc(Cl)c1`, 1.1; in that of `O=C(O)COc1cc(Cl)c(Cl)cc1Cl`, 0.934. The figure for `Cc1cc(Cl)ccc1N=CN(C)C` is 1.01. As to `CNC(=O)Oc1cc(C)cc(C(C)C)c1`, the “growth AUC” value was 0.995. As for `CCOc1cc(Oc2ccc(C(F)(F)F)cc2Cl)ccc1[N+](=O)[O-]`, the “growth AUC” value was 1.08. Turning to `O=[N+]([O-])c1c(Cl)c(Cl)c(Cl)c(Cl)c1Cl`, the “growth AUC” value is 0.814. In the case of `CC(Cc1ccc(C(C)(C)C)cc1)CN1CCCCC1` (centres undefined) it was 0.735; in that of `CNC(=O)c1cc(C#N)cc(C)c1NC(=O)c1cc(Br)nn1-c1ncccc1Cl`, 0.947; in that of `O=P(Oc1ccccc1)(Oc1ccccc1)Oc1ccccc1`, 0.805. In the case of `CC(=NC#N)N(C)Cc1ccc(Cl)nc1` it was 0.993 and 0.945.

For the compound `CO/N=C(/C1=NOCCO1)c1ccccc1Oc1ncnc(Oc2ccccc2Cl)c1F`, the “growth AUC” value is 0.963. Turning to `Cc1ccn2nc(S(=O)(=O)Nc3c(F)cccc3F)nc2n1`, the “growth AUC” value is 1.04. With `N#Cc1c(Cl)c(Cl)c(Cl)c(C#N)c1Cl`, the “growth AUC” value is 0.96. The figure for `C=CCC1=C(C)C(OC(=O)[C@@H]2[C@@H](C=C(C)C)C2(C)C)CC1=O` (some centres undefined) is 1.01; for `O=C(O)CNCP(=O)(O)O` it is 1.07.
